An excerpt weighted towards active compounds, which were near 8% of everything screened.
HT1080 IDH1KD tx: HT-1080 IDH1 knockdown cell toxicity (counter line) | hit rate 2% among 360,000 | AID 686971 | HT-1080 IDH1 knockdown viability, ATP luminescence, 48 h | Potency, µM (top dose mostly 46.1 µM), for inactives: at the highest dose activity, negative = toxicity, usual class: cytotoxic;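 further: 0% = DMSO wells and -100% = cell-free medium wells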
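Viability of IDH1-knockdown HT-1080 fibrosarcoma cells was assessed by CellTiter-Glo after 48 h at 37 °C with titrated compound; concentration-effect curves were classified by fit quality and response size.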
MCF10A rerep: inducers of DNA re-replication in MCF 10A breast cells; MCF 10A DNA re-replication, Hoechst nuclear intensity, 48 h; AID 624296; Potency, µM (top dose mostly 46.1 µM), for inactives: at the highest dose activity, positive = re-replication, actives largely listed as activators; hit rate 2.9% among 350,000; further: % of control where 0% means no effect; nearly all actives have a fitted effect of over 50% in size
SW480 rerep: DNA re-replication induction in SW480 cells; SW480 DNA re-replication, Hoechst DNA content imaging, 48 h; Potency, µM (titrated, usually from 46.1 µM), for inactives: top-dose re-replication activation, usual class: activators; hit rate 1.8% among 340,000; AID 624297; further: % of control where 0% means no effect; nearly all actives have a fitted effect of over 55% in size
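SW480 cells exposed to compounds for 48 hr at 37 C, 5% CO2, then Hoechst-stained 40 min. Nuclear DNA content imaged by fluorescence scanning (405 nm excitation, 500-530 nm emission); re-replication scored as increased high-intensity nuclei.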
KB-3-1 tox: kills parental KB-3-1 adenocarcinoma cells. KB-3-1 viability, CellTiter-Glo ATP luminescence, 72 h. Potency, µM (highest dose often 46.1 µM), hits mostly cytotoxic. hit rate 1.4% among 400,000; further: on the % scale 0 is the no-effect control and ±100 the full control effect; nearly all actives have a fitted effect of over 60% in size
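KB-3-1 cells, DMEM (no phenol red) + 10% FBS; compound by pin transfer, 72 h, 37 °C. Readout: CellTiter-Glo luminescence after 10 min. Data normalized, curve-fitted.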
HT1080NT lethal: kills 2HG-producing HT-1080-NT fibrosarcoma cells | HT-1080-NT fibrosarcoma viability, CellTiter-Glo ATP luminescence, 48 h | Potency, µM (highest dose often 46.1 µM), for the others: at the top dose activity, negative = less viability, actives largely listed as cytotoxic | hit rate 1.6% among 360,000 | AID 686970;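 further: NT is the 2HG producing partner of a matched IDH1 knockdown line; 0% = DMSO-treated cells and -100% = media-only wells without cells; nearly all actives have a fitted effect of over 55% in size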
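Read-out is CellTiter-Glo luminescence after 10 minutes at room temperature, following 48 hours' compound treatment of HT-1080-NT cells (750 cells/well, RPMI, 5% FBS, 37 degrees C).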
KB-V1 MDR tox: kills drug-selected multidrug resistant KB-V1 cells | hit rate 3.4% among 400,000 | Potency, µM (highest dose often 46.1 µM), hits mostly cytotoxic | KB-V1 MDR cells viability, CellTiter-Glo, 72 h; further: on the % scale 0 is the no-effect control and ±100 the full control effect; nearly all actives have a fitted effect of over 60% in size
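Cytotoxicity via CellTiter-Glo luminescence after 72 h compound exposure at 37 degrees C. Cells: drug-selected KB-V1 line, DMEM phenol-red free plus 10% FBS. Compounds tested at multiple concentrations; normalized data fitted to concentration-effect curves.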
Starred values were filed as active, the others as inactive; i = inactive; ? = inconclusive; nt = not tested or not shown; [ ] = dose if it differs, or a comment. The call rests on the fitted dose curve; in most records, active means well fitted curve in the direction sought with a large enough effect; inconclusive means small, poorly fitted or top-dose-only effect, or another doubt; inactive means no such curve, though single readings can be large; an effect the other way counts as inactive or inconclusive. Potency means the concentration at half of the fitted maximal effect.

SMILES	HT1080 IDH1KD tx	MCF10A rerep	SW480 rerep	KB-3-1 tox	HT1080NT lethal	KB-V1 MDR tox
Cc1ccc2c(Cl)c(C(=O)N/N=C/c3cccn3C)sc2c1	?	21µM*	2%	i	?	i
COc1ccc(N(CC(=O)NC2CCCC2)C(=O)Cn2nnc(-c3ccc(F)cc3)n2)cc1OC	0%	3%	-1%	i	-4%	i
COc1cc(CNC2CCCC2)cc(Cl)c1OCc1ccccc1Cl	?	16µM*	?	?	?	21µM*
COc1ccc(CN2C(=O)c3cccnc3C2Nc2ccc(OC)c(Cl)c2)cc1 (stereo not drawn)	-2%	0%	13%	i	7%	15µM*
CCOc1ccc(NC(=O)CCC(=O)c2ccc(Br)cc2)cc1	4%	4%	0.65µM*	i	13%	i
Cc1nn(C(C)(C)C)c(OC(=O)c2ccc3c(c2)OCO3)c1Sc1ccccc1	?	8%	1%	i	-23%	i
Cc1nc(-c2ccc([N+](=O)[O-])cc2)nc2[nH]ccc(=O)c12	30%	10%	-12%	i	?	i
COc1ccc(S(=O)(=O)N2CCOCC2)c(Cl)c1Cl	1%	7.3µM*	10%	i	-10%	i
CS(=O)(=O)N(CC(=O)NC1CCCCC1)Cc1ccc(F)cc1	0%	3%	-1%	i	3%	?
CC(C)c1ccc2oc(-c3cc(N)ccc3O)nc2c1	-20%	29%	6%	i	-10%	18µM*
Cc1ccc(C)c(NC(=O)Cn2cc(C(=O)c3cccs3)c3ccccc32)c1	nt	nt	nt	i	nt	i
O=C(CSc1ccccc1)N1CCN(c2ccccn2)CC1	12%	-5%	?	i	-1%	i
COc1ccc(CNC(=O)[C@H](Cc2c[nH]c3ccccc23)NC(=O)[C@@H]2Cc3ccccc3CN2)cc1	-12%	15%	10%	i	-11%	i
CN1Cc2c(N3CCOCC3)nc3sc(C(=O)c4ccc(Br)cc4)c(N)c3c2CC1(C)C	13µM*	18µM*	?	?	23µM*	?
CCOc1c(Br)cc(CNCc2cccs2)cc1OC	-4%	-8%	3%	i	-2%	i
CC(C)c1ccc(C2(C)NC(=O)N(C(C)C(=O)Nc3ccc(N4CCOCC4)cc3)C2=O)cc1 (stereo not drawn)	-15%	?	6.5µM*	i	-14%	i
CCOCCCn1c(=NC(=O)c2cccnc2)c(C(=O)OCC)cc2c(=O)n3ccccc3nc21	9%	?	?	?	6%	?
O=C1CC(N2CCN(C3CC(=O)N(CCc4ccccc4)C3=O)CC2)C(=O)N1CCc1ccccc1 (stereo not drawn)	2%[9.24 µM]	-8%	6%	i	-20%	?
Cn1c(N2CCN(C(=O)Nc3ccc(F)cc3)CC2)nc2ccccc21	19%	8%	0%	i	22%	18µM*
Cc1ccc(-c2cc3nc(C)cc(NCc4ccco4)n3n2)cc1	-17%	5.2µM*	?	i	?	15µM*
N/C(=N\O)c1cn(Cc2ccccc2Cl)c2ccccc12	-27%	27%	-6%	i	?	i
O=C(CSc1cccc2cccnc12)N1CCCC1	1%	12µM*	?	7.3µM*	7.3µM*	i
C=C(C)C(O)CC/C(C)=C/Cc1c(O)ccc(C(=O)/C=C/c2ccc(O)cc2)c1O (stereo not drawn)	1%	21µM*	?	i	1%	i
Cc1cccc(C)c1N(CC(=O)Nc1cc(Cl)ccc1Oc1ccccc1)S(C)(=O)=O	-10%	-3%	-3%	i	-3%	i
COc1ccc(-n2c(SCC(=O)Nc3cc(C)on3)nc3c(c2=O)SCC3)cc1	-1%	0%	-14%	i	17%	i
CCc1ccc(-c2nc(CSCC(=O)N3CCN(c4ccccn4)CC3)c(C)o2)cc1	?	50%[0.0737 µM]	3%	?	2%	18µM*
